Screens deposited in PubChem BioAssay by National Center for Advancing Translational Sciences (NCATS).
pAkt inh: HTS Assay for Inhibitors of Akt Phophorylation: Primary Screen; Neuro2A IGF-stimulated pAkt S473 HTRF, 20 min; hits give low values; activity change, % for hits at 50 µM; 360,000 compounds, 0.32% hits; AID 651550, 2012; in the data active = activity change below about -80%; inconclusive = mostly about -51% to -80%; also: % is scaled to controls: 0 for no effect and ±100 for the full control effect
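Neuro2A cells (4,500/well, DMEM with 0.5% FBS) were treated with compound at a single 50 µM final concentration, stimulated with 6 nM IGF for 20 min at 37 °C, and lysed. Phospho-Akt Ser473 was read by HTRF as 665/615 ratio ×10^4.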
gsp agonist: qHTS for Agonist of gsp, the Etiologic Mutation Responsible for Fibrous Dysplasia/McCune-Albright Syndrome: qHTS; gsp mutant cells, cAMP HTRF, 30 min; Potency, µM (highest dose often 76.9 µM), inactives show top-dose activation (cAMP increase), actives largely listed as activators; 340,000 compounds, 0.13% hits; active = well fitted activation curve with a large enough effect; inconclusive = small, poorly fitted or top-dose-only effect, or another doubt; inactive = no such curve, though single readings can be large or run the other way; cell line not stated here;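 also: phosphodiesterase inhibitor Ro 20-1724 added with compounds to block cAMP breakdown; potency is read from the fitted curve at half-maximal effect; nearly all actives have a fitted effect of over 60% in size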
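Cells stably selected in G418 were plated at 2000/well, grown 16-24 hr, then given compounds in DMSO with the PDE inhibitor […] (300 uM solution added) for 30 min at 37C; cAMP was read by HTRF.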
RXFP1 agonist: qHTS Assay for Agonists of the Relaxin Receptor RXFP1; Relaxin receptor 1 (Homo sapiens), Q9HBX9; HEK293T-RXFP1 cAMP TR-FRET, 30 min; response scale: percent of porcine relaxin response, buffer zero; Potency, µM (titrated, usually from 57.5 µM), without a hit: at the highest dose activation, hits mostly activators; 370,000 compounds, 0.3% hits; AID 2676, 2010; active = well fitted activation curve with a large enough effect; inconclusive = small, poorly fitted or top-dose-only effect; also: potency is read from the fitted curve at half-maximal effect; % is scaled to controls: 0 for no effect and ±100 for the full control effect; nearly all actives have a fitted effect of over 60% in size
Target sequence (Q9HBX9 whole entry, looked up): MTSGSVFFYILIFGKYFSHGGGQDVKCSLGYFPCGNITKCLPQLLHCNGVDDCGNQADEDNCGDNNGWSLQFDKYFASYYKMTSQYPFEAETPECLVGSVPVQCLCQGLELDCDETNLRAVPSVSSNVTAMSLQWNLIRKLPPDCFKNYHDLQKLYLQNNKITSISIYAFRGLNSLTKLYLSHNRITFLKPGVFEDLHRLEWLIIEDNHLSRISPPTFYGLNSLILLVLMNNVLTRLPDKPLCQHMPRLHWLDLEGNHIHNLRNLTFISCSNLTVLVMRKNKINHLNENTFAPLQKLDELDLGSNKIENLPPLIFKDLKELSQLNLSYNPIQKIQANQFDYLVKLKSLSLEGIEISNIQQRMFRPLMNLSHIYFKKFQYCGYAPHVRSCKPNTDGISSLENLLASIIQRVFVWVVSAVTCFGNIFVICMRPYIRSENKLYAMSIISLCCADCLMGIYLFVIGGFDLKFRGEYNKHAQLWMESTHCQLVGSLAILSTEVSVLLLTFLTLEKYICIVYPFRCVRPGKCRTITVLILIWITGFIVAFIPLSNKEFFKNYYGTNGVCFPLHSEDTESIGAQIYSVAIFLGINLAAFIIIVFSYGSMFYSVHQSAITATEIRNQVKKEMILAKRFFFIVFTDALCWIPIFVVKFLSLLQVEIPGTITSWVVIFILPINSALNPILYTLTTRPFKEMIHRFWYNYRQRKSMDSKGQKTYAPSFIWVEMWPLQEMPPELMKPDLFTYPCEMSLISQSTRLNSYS
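HEK293 cells stably expressing RXFP1, treated 30 min at 37C with compounds plus PDE4 inhibitor Ro 20174; cAMP measured by HTRF TR-FRET. Normalized to buffer and 29 nM porcine relaxin; EC50 by Hill fit.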
RXFP1 antag: qHTS Assay for Antagonists of the Relaxin Receptor RXFP1. Relaxin receptor 1 (Homo sapiens), Q9HBX9. HEK293-RXFP1, relaxin-stimulated cAMP HTRF, 30 min; hits give low values. activity change, negative = inhibition, % at 57.5 µM. 350,000 compounds, 0.59% hits. AID 1259400, 2018;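 active = activity change of -60% or lower, but not beyond a set lower limit; inconclusive = change between -60% and -40%, or beyond the set limit; inactive = change above -40%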; also: % is scaled to controls: 0 for no effect and ±100 for the full control effect
gsp antag: qHTS for Antagonists of gsp, the Etiologic Mutation Responsible for Fibrous Dysplasia/McCune-Albright Syndrome: qHTS; 340,000 compounds, 0.4% hits; gsp-mutant cells, cAMP HTRF, 30 min; Potency, µM (highest dose often 76.9 µM), without a hit: at the highest dose activity change, negative = inhibition, hits mostly inhibitors; calls by dose curve; cell line not stated here;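 also: intracellular cAMP measured with PDE inhibitor Ro 20-1724 present during compound exposure; potency is read from the fitted curve at half-maximal effect; % is scaled to controls: 0 for no effect and ±100 for the full control effect; nearly all actives have a fitted effect of over 65% in size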
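G418-selected cells were plated in DMEM/10% FBS for 16-24 h at 37C, then treated with compounds plus the PDE inhibitor […] (300 uM solution added) for 30 min at 37C. Intracellular cAMP was measured by HTRF after 30 min lysis at room temperature.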
ClpP mod: qHTS Assay for Activators of ClpP | ATP-dependent Clp protease proteolytic subunit (Bacillus subtilis (strain 168)), P80244 | purified B. subtilis ClpP, FRET peptide cleavage, 20 min | Potency, µM (titrated, usually from 57.5 µM), inactives show at the highest dose activity change, negative = active | 340,000 compounds, 1.9% hits | AID 651965, 2013; active = well fitted falling curve with a large enough effect; inconclusive = small, poorly fitted or top-dose-only effect; inactive = no such curve, though single readings can be large or run the other way; also: potency is read from the fitted curve at half-maximal effect; the source files actives as falling curves though it sought activators and does not explain the sign; nearly all actives have a fitted effect of over 65% in size
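Buffer: 100 mM Tris/HCl pH8, 100 mM KCl, 0.05% low protease BSA, 2.5% glycerol, 0.01% Tween-20. ClpP 10 microg/mL final; 20 min RT; delta FRET normalized to ADEP and DMSO controls.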
* marks the source's active call; other numbers are inactive results; i = inactive; ? = inconclusive; . = no result given; [ ] = remark or other dose. Compounds with a hit are over-represented: about 2.7% of the library has one in this group of screens.

SMILES	pAkt inh	gsp agonist	RXFP1 agonist	RXFP1 antag	gsp antag	ClpP mod
Nc1c(C(=O)NCc2ccccc2)sc2nc(N3CCOCC3)c3c(c12)CCCC3	i	?	15%	30	14%	25µM*
CCSc1ncc(Cl)c(C(=O)N2CCN(c3ccccc3OC)CC2)n1	.	.	1%	.	.	0%
CCCN1CCN(CCCNC(=O)Cn2c(-c3cccs3)cc3ccccc32)CC1	.	.	0%	-14	.	35µM*
Cc1ncsc1C(=O)N1N=C2/C(=C/c3ccc(N4CCOCC4)cc3)CCCC2C1c1ccc(N2CCOCC2)cc1 (stereo not given)	i	-11%	1%	-3	-8%	-1%
CC/C(=C/c1ccccc1OC)c1cc(-c2ccccc2)cc2oc3ccccc3c12	.	.	.	.	.	4%
CC1(Oc2ccc3ccccc3c2)CCN(Cc2cccn2-c2nccs2)C1 (stereo not given)	i	.	.	.	.	-4%
COc1cc2c(C(=O)N3CCN(C)CC3)c(C)n(-c3ccccc3)c2cc1Br	.	?	0%	-7	2%	1%
C=CCn1c(C)c(C(C)=O)c(N2CCCC2)nc1=S	i	19%	1%	-2	-6%	1%
COc1ccc(OCc2nc(N)nc(Nc3ccccc3)n2)cc1	i	6%	0%	-18	8%	-2%
COc1ccc(-n2c(-c3ccc(C)cc3)cc3c2CC(C)(C)CC3=O)c(OC)c1	.	.	4%	-62*	.	?
COc1ccc(OC)c(CNC(=O)c2ccc3c(c2)c(C)c(C)n3Cc2ccc(Cl)cc2)c1	.	.	-1%	-12	.	32µM*
COC(=O)c1ccc2c(=O)n(CCCCCC(=O)N3CCN(c4ccccc4)CC3)c(=O)[nH]c2c1	i	1%	0%	-6	8.9µM*	-12%
CCC1C(=NO)C(CC)C(c2ccccc2)NC1c1ccccc1 (stereo not given)	i	2%[15.4 µM]	-1%	-74*	?	.
O=C(Nc1ccc(F)cc1)c1cncs1	i	14%[15.4 µM]	2%	9	11%	0%
O=C(CCCCCn1c(=S)[nH]c2ccc(N3CCOCC3)cc2c1=O)NCc1ccc2c(c1)OCO2	i	13%[15.4 µM]	?	?	-10%	-2%
COc1cc(C(=O)N2CCN(Cc3ccccc3C(F)(F)F)CC2)cc(OC)c1OC	i	-40%	2%	-3	-15%	1%
COc1ccc(CC(=O)N2CCN(c3ccc(C4=NNC(=O)CC4C)cc3)CC2)cc1 (stereo not given)	i	-23%	12%	-1	0%	28µM*
CC1CCc2cc(F)ccc2N1C(=O)CSc1nnc2c(n1)[nH]c1ccccc12 (stereo not given)	i	0%[15.4 µM]	0%	-62*	-25%	.
Cc1ccc2nc(N3C(=O)C(O)=C(C(=O)c4cc5ccccc5o4)C3c3cccs3)sc2c1 (stereo not given)	i	30%[15.4 µM]	-1%	-14	-5%	3%
CCOC(=O)N1CCN(C(=O)CSc2ccc3nnc(CCNC(=O)c4ccccc4)n3n2)CC1	i	13µM*	?	-6	10%	.
COc1ccc(S(=O)(=O)N2CCOCC2)cc1NC(=O)COC(=O)C1CCC1	i	1%	3%	-2	11%	35µM*
CCCC(=O)N1c2nc(-c3ccco3)nn2C2(CCCCC2)[C@@H]2CCCC[C@@H]21	.	.	0%	-66*	.	-7%
COc1ccc(CNC(=O)c2cc3c(=O)n(C)c4ccccc4c3n2C)cc1	.	.	?	.	.	-10%
CCCN1C(=O)S/C(=C/c2ccc(N3CCOCC3)o2)C1=O	i	-43%	-5%	-92*	-11%	.
COc1ccccc1CCCNC(=O)C1CCC(=O)N(CCc2ccc(Cl)cc2)C1 (stereo not given)	i	-22%	1%	-7	-29%	-3%
SMILES	pAkt inh	gsp agonist	RXFP1 agonist	RXFP1 antag	gsp antag	ClpP mod
Oc1ccc(/C=N/n2c(-c3ccco3)csc2=Nc2cccnc2)c(O)c1	i	-4%[15.4 µM]	0%	-62*	?	-3%
COc1cccc(NC(=O)C(=O)N2CCOCC2)c1	-100%*	-14%	-1%	-15	12%	-1%
CCCCCn1c(N)c(C#N)c2nc3ccccc3nc21	i	-26%	5%	-9	-2%	?
Cc1nc2ccccc2c(=O)n1/N=C/c1ccc(F)cc1	i	19%	6%	6	6%	-1%
COc1ccccc1NS(=O)(=O)c1ccc2nc(CCl)[nH]c2c1	i	5%[15.4 µM]	-1%	11	-2%	.
O=C1CCCN1CCC(=O)N1CCCC(CO)(Cc2ccccc2)C1 (stereo not given)	i	?	2%	-11	7%	-1%
Cc1cc2c(cc3c(SCc4ccc(Cl)cc4)nnc(C)n32)o1	.	.	14µM*	-1	.	-9%
CCC(Cc1ccccc1)NC(=O)Cn1cccc1C(=O)c1ccccc1 (stereo not given)	.	3%	0%	-114*	-11%	0%
COc1ccc(C2(O)CC3CCC(C2)N3c2nc(C)cc(C)c2C#N)cc1 (stereo not given)	i	5%	3%	-18	4%	28µM*
CN(C)c1ccc2ccc3cccc4ccc1c2c34	.	.	.	.	.	5%
CC(C)C(=O)Nc1ccc(-c2nc3cccnc3o2)cc1	i	12%	2%	-21	-10%	-20%
CCc1cccc(Nc2ncnc3onc(-c4ccc(F)cc4)c23)c1	.	.	5%	-30	.	?
CCCCCCC(=O)Nc1c2c(nc3ccccc13)N(C)CC2	i	2%	4%	-3	-6%	28µM*
COC(=O)c1cc(C)nc2c1c(=O)nc(SCc1ccccc1Cl)n2C1CC1	.	.	10%	?	.	3%
COC(=O)c1coc(-c2ccc(C)cc2)c1C(=O)OC	i	17%	0%	-5	-1%	-12%
CC(c1nc2ccccc2[nH]1)n1c(=O)c(-c2cccs2)nc2ccccc21 (stereo not given)	i	.	.	.	.	22µM*
Nc1cc2sc(-c3ccc(C(=O)O)cc3)nc2cc1Cl	i	?	27%	34	11%	4.5µM*
Cc1cccc(C)c1Nc1c(-c2ccsc2)nc2ccccn12	.	.	11%	-16	.	28µM*
Cn1c(=O)c(C(=O)NNC(=O)c2ccccc2Cl)c(O)c2ccccc21	i	-25%	2%	-66*	-17%	.
CCN(c1cccc(C)c1)S(=O)(=O)c1ccc2[nH]c(=O)c(=O)[nH]c2c1	i	12%	0%	-3	-10%	22µM*
